From PubChem BioAssay
C-LANA FP: inhibitors of KSHV LANA C-terminal domain DNA binding | actives 0.078% (n = 340,000) | inhibition, % at 9 µM | AID 504423 | MBP-C-LANA/FAM-LBS DNA binding, fluorescence polarization;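 active = highest replicate inhibition at or above 60% at 9 µM, even if other replicates fall short; inactive = all replicates below 60% inhibition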
cardiac RTF act: increases calcium sensitivity of human cardiac regulated thin filaments. P19429+P45379. actives 0.24% (n = 340,000). IANBD-labeled TnC RTF fluorescence at EC20 calcium; 0% EC20 calcium, 100% full calcium. activation, % at 7.2 µM;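 active = activation above the mean over all tested compounds plus 3 SD, cut at about 30% in these data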;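 note: rise in fluorescence read as greater calcium sensitivity of cardiac thin filaments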
Keap1-Nrf2 PPI: disrupts human Keap1 binding to Nrf2 peptide; Q14145; Keap1 Kelch-Nrf2 peptide fluorescence polarization, 1536-well; inhibition, % at 9.4 µM; actives 0.15% (n = 340,000); AID 504523; in the data active = inhibition above about 12%;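 note: human Keap1 Kelch domain with fluorescein labeled Nrf2 9mer peptide probe; higher means more block of Keap1 binding to Nrf2 peptide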
E coli Lon inh: E. coli protease La inhibition. P0A9M0. purified E. coli Lon protease, fluorescence polarization. inhibition, % at 7.94 µM. actives 0.42% (n = 360,000); in the data active = inhibition above about 13%, passing the limit was not always enough
Target sequence (P0A9M0 whole entry, looked up): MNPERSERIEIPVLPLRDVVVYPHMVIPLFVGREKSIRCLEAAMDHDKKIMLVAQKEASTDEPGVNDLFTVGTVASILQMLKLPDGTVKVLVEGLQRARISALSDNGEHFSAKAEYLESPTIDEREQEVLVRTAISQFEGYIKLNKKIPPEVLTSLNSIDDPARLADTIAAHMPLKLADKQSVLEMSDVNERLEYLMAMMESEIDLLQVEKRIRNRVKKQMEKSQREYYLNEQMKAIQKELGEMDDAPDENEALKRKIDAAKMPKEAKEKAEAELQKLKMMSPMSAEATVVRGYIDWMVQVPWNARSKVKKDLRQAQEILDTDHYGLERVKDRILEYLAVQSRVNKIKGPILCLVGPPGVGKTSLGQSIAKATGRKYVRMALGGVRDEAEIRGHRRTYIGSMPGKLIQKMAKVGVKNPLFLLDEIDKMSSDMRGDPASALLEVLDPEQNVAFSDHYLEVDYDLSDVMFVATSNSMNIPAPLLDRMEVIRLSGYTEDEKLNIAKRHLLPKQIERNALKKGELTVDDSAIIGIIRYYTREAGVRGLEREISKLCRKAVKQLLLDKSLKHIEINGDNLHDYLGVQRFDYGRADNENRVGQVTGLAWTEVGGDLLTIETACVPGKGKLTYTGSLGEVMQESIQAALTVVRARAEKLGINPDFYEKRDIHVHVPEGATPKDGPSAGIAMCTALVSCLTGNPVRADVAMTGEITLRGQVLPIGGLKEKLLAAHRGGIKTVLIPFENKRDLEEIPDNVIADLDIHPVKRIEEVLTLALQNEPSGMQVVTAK
RTF Ca sens inh: cardiac RTF calcium desensitization; inhibition, % at 7.15 µM; AID 493244; IANBD-labeled cardiac RTF, Ca2+ fluorescence; actives 0.12% (n = 340,000); P19429+P45379;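 active = inhibition above the mean inhibition of all tested compounds plus 3 SD, cut at about 17% in these data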;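 note: assay run at fixed EC70 calcium of 1.6 mM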
RTF Ca inh conf: cardiac RTF calcium sensitivity inhibition, confirmation; reconstituted cardiac thin filaments, calcium sensitivity fluorescence; shares compounds with RTF Ca sens inh; inhibition, % at 7.15 µM; actives 8% (n = 360); in the data active = inhibition above about 18%
A number is an active result; . = inactive; / = no result given; ! = a repeat was not active. Rows were chosen to be rich in hits. Some 0.74% of all compounds tested hit in one or more screens of this group.

SMILES	C-LANA FP	cardiac RTF act	Keap1-Nrf2 PPI	E coli Lon inh	RTF Ca sens inh	RTF Ca inh conf
CC(C)Nc1nc(NCc2ccccc2)c2sccc2n1	/	/	/	.	/	/
O=C1CCc2cc(S(=O)(=O)N3CCN(c4cccc(Cl)c4)CC3)ccc2N1	.	.	.	.	.	/
O=C(O)c1ccc2nc(-c3ccco3)c(-c3ccco3)nc2c1	.	.	.	.	46.9	70.0
O=C(NCc1ccncc1)[C@@H]1CCCN1C(=O)[C@@H]1CCCN1C(=O)c1cccc2ccccc12	/	/	/	.	/	/
O=C(NCc1cccnc1)c1cc(C(=O)C2CC2)c[nH]1	.	.	.	.	22	.
O=C1CSC(c2cccc([N+](=O)[O-])c2)N1c1c(F)cccc1F (configuration not stated)	.	.	.	.	21.5	.
Cc1cccc(NC(=O)CCSc2ccccn2)c1	.	.	.	.	18.0	.
N#Cc1nc(COc2ccc(F)cc2)oc1N1CCCCC1	.	.	.	.	24.2	.
C=C1c2cccc(O)c2C(=O)C2C(=O)[C@]3(O)C(=O)C(C(N)=O)C(=O)[C@@H](N(C)C)[C@@H]3[C@@H](O)[C@H]12 (some centres not stated)	126	.	12	.	61	.
COCCN1CCN(Cc2nc(C3(c4ccc(C)cc4)CCCC3)no2)CC1	.	.	.	.	19.4	.
OCc1nc2ccccc2n1CC(O)Cn1ccc2ccccc21 (configuration not stated)	.	.	.	.	.	/
O=C(O)/C=C/C(=O)NC1CCC(CC2CCC(NC(=O)/C=C/C(=O)O)CC2)CC1 (configuration not stated)	.	.	.	.	.	/
COc1ccc(OC)c(S(=O)(=O)NCC(c2ccco2)N2CCc3ccccc3C2)c1 (configuration not stated)	.	.	.	.	17.8	.
O=C(COC(=O)C1CC2C=CC1C2)Nc1c(Br)cc([N+](=O)[O-])cc1Br (configuration not stated)	.	.	.	.	.	/
COc1ccc(/C=C/C(=O)NC(=S)Nc2ccc(C(=O)O)cc2)cc1	.	33	.	.	58	.
c1cnc2c(c1)ccc1cccnc12	.	.	.	.	17.8!	.
COC(=O)[C@]12CCCCC=C1N(CCC1=CCCCC1)C(=O)[C@H](CC(=O)N1CCC(c3ccccc3)CC1)C2	/	/	/	.	/	/
O=C(CN1C(=O)/C(=C\c2ccco2)SC1=S)Nc1ccc(O)cc1C(=O)O	63.7	.	.	.	17.7	.
O=C(NC(=S)NNS(=O)(=O)c1ccccc1)c1ccc([N+](=O)[O-])cc1	.	.	.	.	.	/
O=c1cc(N2CCc3ccccc32)[nH]c(=O)n1-c1ccccc1Cl	.	.	.	.	17	.
COc1ccc(CNCC(O)(c2ccc(Cl)cc2)c2ccc(Cl)cc2)cc1OC	.	.	.	.	.	/
O=C1CC(=O)N2N=C(c3ccc([N+](=O)[O-])cc3)SC2=N1	.	.	.	.	19	.
Nc1nnc(SCC(=O)N2CCN(c3ccccc3)CC2)n1-c1ccccc1	.	.	.	.	18	.
O=C(NCc1ccccc1)c1ccc(F)c(S(=O)(=O)N2CCOCC2)c1	.	.	.	.	63	.
CCOC(=O)C1(CC2CC2)CCN(Cc2cn(C)c3ccccc23)CC1	.	.	.	.	17.0	.
SMILES	C-LANA FP	cardiac RTF act	Keap1-Nrf2 PPI	E coli Lon inh	RTF Ca sens inh	RTF Ca inh conf
C=CCC[C@@H](Cc1ccc(F)cc1)C(=O)OC[C@@H](NC(=O)[C@@H](CC=C)CC(=O)N[C@@H](CO)Cc1ccccc1)C(C)(C)C	.	.	.	.	17.8	.
CC1(C)N=C(N)N=C(N)N1c1ccc(OCC(=O)N2CCOCC2)c(Cl)c1	/	/	/	.	/	/
Oc1cccc2ccc[n+](CC(O)Cn3c4ccccc4c4ccccc43)c12 (configuration not stated)	.	.	.	.	18.5	.
COc1ccc(NC(=O)CN(C)C(=O)c2cc3c(s2)CCC3)cc1	.	.	.	.	20	.
CCN(CC)S(=O)(=O)c1ccc(N/N=C/c2ccccc2OCC(=O)O)c([N+](=O)[O-])c1	.	.	.	.	18.8	.
NC(=O)c1cccc(-c2coc3c(C(=O)NCc4ccccc4)cccc23)c1	/	/	/	.	/	/
COC/C=C/C1=CC2=CC(=O)C(C)(OC(=O)c3cnc4ccccc4n3)C(=O)C2=CN1CCCOC(C)C (configuration not stated)	.	.	.	.	.	/
O=C(NCc1ccc(Cl)cc1)c1ccc(-c2ccc(F)c(F)c2)c2ccoc12	/	/	/	.	/	/
CCCC(C)NC1=NCCCCC1 (configuration not stated)	.	.	.	.	18	.
COc1ccc(CNC(=O)CCCCCNc2nc(=S)[nH]c3ccccc23)cc1	.	.	.	.	18.2	.
COc1cc(CC(=O)O)ccc1O	.	.	.	.	18	.
COc1ccccc1-n1c(SCC(=O)Nc2ccc(C)cc2)nc(O)cc1=O	.	.	.	.	18	.
COc1ccc(C2=NOC(C(=O)NCCCn3ccnc3)C2)cc1 (configuration not stated)	.	.	.	.	18.1	.
COc1cccc(CNC(=O)c2ccc(S(=O)(=O)N3CCCCC3)cc2)c1	/	/	/	.	/	/
Cc1ccccc1-n1c(=O)cc(N2CCc3ccccc32)[nH]c1=O	.	.	.	.	.	/
CC(=O)N(CCc1ccccc1)c1ccc2c(c1)C1CC2CCN1C(=O)OCc1ccccc1 (configuration not stated)	/	/	/	.	/	/
Cc1cc(C)cc(C(=O)Nc2cccnc2)c1	.	.	.	.	.	/
Cc1noc(C)c1C(=O)N(C)C[C@@H]1OCc2ccccc2-c2c(n(C)c3ccccc23)C(=O)N([C@H](C)CO)C[C@H]1C	/	/	/	.	/	/
O=C(Nc1cccc([N+](=O)[O-])c1)Nc1cccc([N+](=O)[O-])c1	.	.	.	.	.	/
CCOC(=O)CSc1nnc(-c2cc(OC)c(OC)c(OC)c2)o1	.	.	.	.	.	/
CCc1cc(C(=O)N=Nc2c(O)[nH]c3ccc([N+](=O)[O-])cc23)c2ccccc2n1	.	.	.	.	17	.
O=C(O)c1cc(O)c2c(c1)[C@@H]([C@H]1c3cc(C(=O)O)cc(O)c3C(=O)c3c(O[C@@H]4O[C@H](CO)[C@@H](O)[C@H](O)[C@H]4O)cccc31)c1cccc(OC3O[C@H](CO)[C@@H](O)[C@H](O)[C@H]3O)c1C2=O (some centres not stated)	.	.	.	.	59.3	112.1
Cc1cc(C)n(Cc2ccc(C(=O)N/N=C/c3ccc(-c4ccc([N+](=O)[O-])cc4)o3)o2)n1	.	.	.	.	29.4	.
Cc1cccc(-c2noc(-c3csc([C@@H]4C[C@H](O)[C@@H](CO)O4)n3)n2)c1	/	/	/	.	/	/
CC1(C)CC(=O)C2=C(C1)Nc1ccccc1NC2c1cccs1 (configuration not stated)	.	.	.	.	18.9	.
N#CCCN(Cc1ccccc1)C(C(=O)NC1CCCCC1)c1cc2ccccc2o1 (configuration not stated)	/	/	/	.	/	/
O=C(N/N=C/c1cccc(F)c1)c1cc(-c2ccco2)nc2ccccc12	.	.	.	.	17.1	.
